Results from the supplement of paper PMC10338343.
± gives the standard deviation.

tested on: MILI (PIWIL2) piRISC loaded with piRNA #1 (26 nt); test: pre-steady-state target cleavage rate (min^-1); guide: piRNA #1 5'p-UGAGGUAGUAGGUUGUAUAGUAUCCA; MIWI and MILI are mouse PIWI proteins and EfPiwi is from a freshwater sponge; tags in brackets are library labels; higher = faster piRNA-guided slicing of the target; conditions: auxiliary factor: 500 nM mouse GTSF1
Protocol: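 Cleave-'n-Seq: a library of target RNAs (target site embedded in constant flanks, ACAGCATTCCGCGTTAGTGATATCCG... 5' flank; DNA-blocked outside the site) at 0.1 nM was incubated with 1 nM active mouse MILI or MIWI piRISC (synthetic 5'-monophosphorylated piRNA guide) with or without 500 nM mouse GTSF1 at 33 °C for 1 min to 16 h. Uncleaved targets were sequenced and normalised to non-target controls, and the pooled three trials were fitted to a burst-and-steady-state model to give the pre-steady-state cleavage rate (min^-1; k3 is constrained to at most 1e-4). Sequence is the target site only; target names encode pairing extent (gX:gY) and contiguous / 1-mismatch / 2-mismatch / bulge geometry. Fits with R² ≤ 0 are excluded.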

Row | Sequence | pre-steady-state target cleavage rate
1 | GGAGACCUAUGAUAACCAACCUACUACCUCA | 0.00371 ± 0.0025
2 | GGAGACCUUUCUAUACAACCUACUACCUGA | 0.0728 ± 0.013
3 | GGAGACCAAACUAUACAUCCUACUACCUCA | 0.168 ± 0.034
4 | GGAGACCUAUCUAUACAUCCUACUACCACA | 0.209 ± 0.025
5 | GGAGACCUAACUAUAUCAACCUACUACCUCA | 0.00944 ± 0.004
6 | GGAGACCAUACUAUACAACCUACUACCCCA | 0.156 ± 0.024
7 | GGAGACCUAUCAUAACAACCUACUACCUCA | 0.0143 ± 0.0053
8 | GGAGACCUAUGAUAACAUCCUACAACCUCA | 0.00633 ± 0.0025
9 | GGAGACCAUACUAUUCAAGCUACUACCUCA | 0.182 ± 0.016
10 | GGAGACCUAUGAAUACAACCUACUACCUACA | 0.00696 ± 0.0027
11 | GGAGACCUUACUAUACAACCUAGUACCACA | 0.00907 ± 0.0036
12 | GGAGACCUUACUAUACAACCAACUACGUCA | 0.00333 ± 0.0023
13 | GGAGUGGAUAGAAUACAACCUACUACCUCA | 0.156 ± 0.014
14 | GGAGACCAUUCUAUUCAACCUACUACCUCA | 0.102 ± 0.012
15 | GGAGACGAUACUAUACAACCUACUACGAGA | 0.11 ± 0.034
16 | GGAGACCUAUCAUAUACAACCUACUACCUCA | 0.0423 ± 0.0085
17 | GGAGUGGAUACUAUAGAACCUACUACGUCA | 0.0161 ± 0.0041
18 | GGAGACCAUAGUAUACUACCUACUACCUCA | 0.131 ± 0.013
19 | GGAGUGGAUACUAAAGAACCUACUACCUCA | 0.167 ± 0.011
20 | GGAGACCUAUGAAUACAACCUACAACCUCA | 0.0078 ± 0.0029

Row | Sequence | pre-steady-state target cleavage rate
21 | GGAGACCUUUCUAUACAACCUUCUACCUCA | 0.00706 ± 0.003
22 | GGAGACCUUACUAAACAACCUAGUACCUCA | 0.0259 ± 0.0068
23 | GGAGACCUAUGAUAUGUACCUACAAGCUCA | < 0.0001
24 | GGAGAGGAUACUAUACAUCCUACUACCUCA | 0.28 ± 0.023
25 | GGAGACCUUACUAUACAACGUACUACCACA | 0.0216 ± 0.0046
26 | GGAGACCUAUGUAUACAACCCACUACCUCA | 0.0101 ± 0.0034
27 | GGAGACGAUACUAUUCAACCUUCUACCUCA | 0.0105 ± 0.0025
28 | GGAGACCUAUGUAUACAACCUACUUCCUGA | 0.00819 ± 0.0021
29 | GGAGUCGAUACUAUACAAGCUACUACCUCA | 0.142 ± 0.011
30 | GGAGACCUUACUAUACAACCAUACUACCUCA | 0.0055 ± 0.0037
31 | GGAGAGGAUAGUAUACAACCUACUACCUCA | 0.0476 ± 0.01
32 | GGAGACCUAUGAUAUGUACCUACAACCUGA | < 0.0001
33 | GGAGACCUAUCUUUACAACCAACUACCUCA | 0.0039 ± 0.0033
34 | GGAGACCAUCUAUACAACCUACUACCUCA | 0.112 ± 0.013
35 | GGAGUGCAUACUAUAGAACCUACUACCUCA | 0.177 ± 0.013
36 | GGAGUGGAUACUAUUCAACCUACUACCUGA | 0.0817 ± 0.011
37 | GGAGACCUAUGUAUACAACCUACUAGCCUCA | 0.0572 ± 0.013
38 | GGAGUGGAAACAAUACAACCUACUACCUCA | 0.184 ± 0.018
39 | GGAGACCUAUCUAUACAACCUACUAGCACA | 0.0357 ± 0.012
40 | GGAGAGGAUACGUAUACAACCUACUACCUCA | 0.0772 ± 0.011
